Assay results published in paper PMC10954555.

Molecular target: RNA polymerase-associated protein LEO1 (UniProt Q8WVC0)
Test: other; cross-linking mass spectrometry; other

Listed as a hit, yes:
RNA polymerase-associated protein CTR9 homolog, Q6PD62
RNA polymerase II-associated factor 1 homolog, Q8N7H5
Parafibromin, Q6P1J9
